Screening data deposited in PubChem by National Center for Advancing Translational Sciences (NCATS).
This is a sample that favours compounds with a hit; in the whole collection about 19% have one here.
TGFb inhibitor: qHTS for Inhibitors of TGF-b | AID 588855, 2011 | 410,000 tested, 1.2% active | Potency, µM (doses to about 46.1 µM), usual class: inhibitors | HepG2 CAGA-GFP TGF-b/SMAD3 reporter, GFP fluorescence, 18 h; TGF-beta stimulated, 500 pg/mL final; note: nearly all actives have a fitted effect of over 65% in size
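Cell-based qHTS in HEPG2 carrying a CAGA-GFP Smad reporter; compounds added before 500 pg/mL final TGF-beta, 18 h incubation at 37 degrees C, GFP fluorescence quantified per cell by imaging cytometry.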
TDP1 cell CPT: qHTS for Inhibitors of human tyrosyl-DNA phosphodiesterase 1 (TDP1): qHTS in cells in presence of CPT; chicken DT40 Tdp1-/-;hTDP1 cells + 20 nM CPT, ATP luminescence, 48 h; Potency, µM (series often up to 46.2 µM), most hits filed as inhibitors; 420,000 tested, 12% active; AID 686979, 2013; note: nearly all actives have a fitted effect of over 55% in size
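Cell growth measured by CellTiter-Glo luminescence after a minimum 48 h, 37 C compound exposure with 20 nM CPT in Tdp1-knockout DT40 cells stably expressing hTDP1, seeded 400/well; qHTS titration format.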
HepG2 tox: qHTS for Inhibitors of TGF-b: Cytotox Counterscreen; HepG2 CAGA-GFP viability, ATP luminescence, 18 h; Potency, µM (top dose mostly 46.1 µM), hits mostly cytotoxic; 410,000 tested, 0.76% active; AID 588856, 2011
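CellTiter-Glo luminescence gave cytotoxicity after 18 hours at 37 degrees C. The cells were HepG2 CAGA-GFP in 1% FBS DMEM, stimulated with 500 pg/mL TGF-beta after compound addition. %Activity was normalised to no-cell wells (complete cell-killing) and DMSO (no toxicity), and curves were fitted and classified.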
IL1B secr inh: qHTS for Inhibitors of Inflammasome Signaling: IL-1-beta AlphaLISA Primary Screen; activity change, % at 57.5 µM; 360,000 tested, 4.7% active; THP-1 LPS/ATP IL-1B secretion, AlphaLISA, 16 h; hits give low values; in the data active = activity change below about -50%; inconclusive = mostly about -30% to -49%
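Secreted IL-1B measured by AlphaLISA bead assay after 16 h compound exposure of THP-1 cells; compounds (final up to 57.5 uM) added 1 h before LPS (250 ng/mL) and ATP (1.25 mM) stimulation; lower signal means less secretion.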
TDP1 inh: qHTS Assay for Inhibitors of Tyrosyl-DNA Phosphodiesterase (TDP1); Tyrosyl-DNA phosphodiesterase 1 (Homo sapiens), Q9NUW8; recombinant TDP1, AlphaScreen DNA substrate cleavage; Potency, µM (highest dose often 130 µM), usual class: inhibitors; 350,000 tested, 0.28% active; note: nearly all actives have a fitted effect of over 40% in size
Target sequence (Q9NUW8 whole entry, looked up): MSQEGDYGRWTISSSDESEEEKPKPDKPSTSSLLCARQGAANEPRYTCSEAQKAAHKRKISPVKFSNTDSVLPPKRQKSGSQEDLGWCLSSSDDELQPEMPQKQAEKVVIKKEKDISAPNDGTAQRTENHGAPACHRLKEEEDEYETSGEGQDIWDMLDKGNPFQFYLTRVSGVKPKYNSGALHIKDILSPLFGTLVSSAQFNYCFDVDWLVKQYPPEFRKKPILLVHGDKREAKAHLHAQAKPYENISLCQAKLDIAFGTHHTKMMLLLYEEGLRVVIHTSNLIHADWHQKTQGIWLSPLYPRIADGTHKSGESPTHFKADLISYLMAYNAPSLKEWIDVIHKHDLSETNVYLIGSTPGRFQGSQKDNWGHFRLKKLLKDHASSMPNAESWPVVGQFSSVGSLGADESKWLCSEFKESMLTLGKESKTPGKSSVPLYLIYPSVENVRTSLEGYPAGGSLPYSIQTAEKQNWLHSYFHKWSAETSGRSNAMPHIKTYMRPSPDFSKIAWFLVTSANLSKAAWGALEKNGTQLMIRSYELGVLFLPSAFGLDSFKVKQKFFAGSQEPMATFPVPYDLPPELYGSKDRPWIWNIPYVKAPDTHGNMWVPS
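AlphaScreen read-out: signal falls as enzyme removes the 3' tyrosine-FITC from a 5'-biotinylated DNA oligo (15 nM, 5 min, RT). Enzyme was E. coli-made recombinant Tdp1 at 1 nM, exposed to compound for 15 min beforehand; beads 10 ug/ml, 10 min.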
DT40 TDP1 no CPT: qHTS for Inhibitors of human tyrosyl-DNA phosphodiesterase 1 (TDP1): qHTS in cells in absence of CPT. DT40 Tdp1-/- hTDP1 cells, no CPT, ATP luminescence, 48 h. Potency, µM (titrated, usually from 46.2 µM), hits mostly inhibitors. 420,000 tested, 15% active; note: nearly all actives have a fitted effect of over 55% in size
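A cellular qHTS used chicken DT40 cells lacking endogenous Tdp1 but carrying stably transfected human TDP1. Compounds were applied without camptothecin, and cell growth kinetics were judged by ATP-dependent luminescence after ≥48 hr.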
Numbers stand for hits; – = inactive; ? = inconclusive; · = no result shown; [ ] = remark or other dose. Unless noted, calls come from the whole dose curve; as a rule, active = well fitted curve in the direction sought with a large enough effect; inconclusive = small, poorly fitted or top-dose-only effect, or another doubt; inactive = no such curve, though single readings can be large; an effect the other way counts as inactive or inconclusive.

SMILES | TGFb inhibitor | TDP1 cell CPT | HepG2 tox | IL1B secr inh | TDP1 inh | DT40 TDP1 no CPT
CC(C)(C)c1cccc(S(=O)(=O)N2CCN(c3nc(-c4cccs4)nc4ccccc34)CC2)c1 | · | ? | · | · | – | ?
COc1ccc(-c2cc(OC(=O)c3cccc(Cl)c3)c3c(C)oc(C)c3c(=O)c2)cc1OC | – | ? | – | · | – | ?
Cc1cc(C)cc(NC(=O)C2CCCN2S(=O)(=O)c2ccc3c(c2)C(C)(C)C(=O)N3C)c1 (stereo not drawn) | – | 16µM | – | – | – | ?
COc1ccccc1C(=O)Nc1nc2n(n1)C(c1ccc(F)cc1)C=C(c1ccc(Cl)cc1)N2 (stereo not drawn) | – | ? | – | · | – | ?
CCOc1cc(/C=N/N=C/c2ccc(O)c(OCC)c2)ccc1O | – | – | – | – | · | –
CC(C)[C@@H](CC(=O)N[C@@H]1CCNC[C@H]1C(=O)N[C@H](CC(=O)N[C@@H](CCC(=O)O)CC(=O)O)Cc1ccccc1)NC(=O)C[C@H](Cc1ccccc1)NC(=O)[C@@H]1CNCC[C@H]1N | · | · | · | · | – | ·
CC(=O)Nc1cccc(-n2cc3c(c2-c2ccccc2Cl)c(=O)n(C)c(=O)n3C)c1 | – | ? | – | · | – | ?
C=CCn1c(SCC(=O)Nc2cc(C)on2)nc2sc(C)c(C)c2c1=O | – | ? | – | – | – | 6.51µM
C(=N\Nc1nc(-c2cccnc2)nc2ccccc12)/c1ccccc1 | – | ? | – | · | · | 16.4µM
COc1ncc2nc(C)c(=O)n(C[C@H]3CCCO3)c2n1 | · | – | · | · | · | –
Cc1nn(CC(=O)Nc2ccc3c(c2)nc(CCN2CCCCC2)n3C)c(=O)c2ccccc12 | – | 11µM | – | – | – | ?
COc1ccc(Oc2ccc(/C=C/C(=O)c3cccc(OC)c3)cc2[N+](=O)[O-])cc1 | – | 7.3µM | – | – | – | 7.3µM
CC(C)CN(C(=O)COC(=O)c1ccc(C#N)cc1)C1CCS(=O)(=O)C1 (stereo not drawn) | – | – | – | – | – | –
CCOC(=O)N1CCc2c(sc3c2c(=O)n(Cc2ccccc2)c(=O)n3Cc2ccc(C)cc2)C1 | – | ? | – | – | – | ?
O=C(Nc1c(C(=O)N2CCN(c3ccccc3F)CC2)oc2ccccc12)c1ccccc1F | ? | 13µM | – | · | – | 15µM
CCC1CN(C(=O)Nc2cc(Cl)ccc2C(=O)OC)c2ccccc2S1 (stereo not drawn) | – | ? | – | · | – | ?
O=C(CN1C(=O)CNC1=O)Nc1cc(Cl)cc(Cl)c1 | – | – | – | – | – | –
O=C(CN1C(=O)CCSc2ccccc21)Nc1ccccc1F | – | · | – | · | – | ·
Cc1ccc(N2CC(C)Cn3c2nc2c3c(=O)[nH]c(=O)n2C)cc1 (stereo not drawn) | – | – | – | – | · | –
CCN(CC)C1=CC(=[N+]2CCCC2)CC(C)(C)C1 | – | 0.517µM | – | – | – | 0.517µM
COc1ccc(CNC(=O)CN2C(=O)CCn3nc(-c4ccccc4)cc32)c(OC)c1 | ? | – | – | · | – | –
Cc1cc(C)n(CCC(=O)N/N=C/c2ccc(O)cc2O)n1 | – | ? | – | – | – | 23µM
CCc1cccc2c(-c3ccccc3)c3c(nc12)OCC3 | · | · | · | · | – | ·
Cc1ccc(NC(=S)N(CCCN2CCN(C)CC2)Cc2cccs2)cc1C | – | – | – | -60.8 | – | –
COc1ccc(NC(=O)CCCn2c(=O)c3sccc3n(Cc3ccc(C)cc3C)c2=O)cc1 | – | 20.6µM | – | – | – | 16.4µM
SMILES | TGFb inhibitor | TDP1 cell CPT | HepG2 tox | IL1B secr inh | TDP1 inh | DT40 TDP1 no CPT
O=C(CNC(=O)c1cccc(F)c1)N/N=C/c1cccs1 | – | – | – | – | · | –
CCC1CCCCN1CCCNC(=O)c1ccc(/C=C2/Sc3ccccc3NC2=O)cc1 (stereo not drawn) | – | ? | – | – | – | 3.7µM
Cc1ccc2nc(SCC(=O)N3CCC4(CC3)CC4C(=O)Nc3ccc(F)c(F)c3)[nH]c2c1 (stereo not drawn) | · | ? | · | · | · | 23µM
COc1ccccc1CNC(=O)c1ccccc1OC | – | – | – | ? | – | –
CSc1ccc(CCNS(=O)(=O)c2cc(-c3cc(C)no3)ccc2C)cc1 | ? | ? | – | · | – | 20.6µM
O=C(c1cccn2c(=O)c3ccccc3nc12)N1CCN(Cc2ccc3c(c2)OCO3)CC1 | – | – | – | – | – | ?
c1ccc(-c2noc(-c3ccc4c(c3)OCO4)n2)nc1 | – | 5.2µM | 1.6µM | – | – | 5.2µM
C[C@H](CO)N1C[C@H](C)[C@@H](CN(C)CC2CCOCC2)Oc2cc(C#Cc3ccccc3F)ccc2S1(=O)=O | ? | 18µM | – | – | · | 9.2µM
Cc1ccc(CNC(=O)[C@H]2O[C@@H](n3cnc4c(N)ncnc43)[C@H](O)[C@@H]2O)o1 | – | – | – | – | · | –
CCN1CCN(CCCNC(=O)c2ccc3c(c2)N(Cc2ccccc2)CCS3)CC1 | – | 23µM | – | – | – | ?
COc1ccccc1C(=O)N[C@@H]1c2ccccc2C2(CCN(Cc3ccc4c(c3)OCO4)CC2)[C@H]1O | · | –[9.04 µM] | · | · | · | ?
CCCn1c2ccccc2c2cnn(CC(=O)NC3CCCC(C)C3C)c(=O)c21 (stereo not drawn) | – | ? | – | – | – | 2.1µM
COc1ccc(Nc2c3c(nc4ccc(NC(=O)c5cc(Cl)ccc5OC)cc24)CCCC3)cc1OC | 10µM | 1.6µM | 7.1µM | · | – | 0.82µM
C/C(=N\Nc1ccc2nncn2n1)c1ccccn1 | – | 2.3µM | – | – | – | 4.6µM
CCn1c(/C=C/N(C(C)=O)c2ccccc2)[n+](CC)c2ccc(Cl)cc21 | ? | 16µM | – | – | – | 15µM
COc1ccc(NC(=S)NC(NC(C)=O)C(Cl)(Cl)Cl)c([N+](=O)[O-])c1 (stereo not drawn) | – | – | – | -54 | – | –
CC1(C(=O)NCc2ccco2)CCN1C(=O)C1(c2ccccc2)CC1 (stereo not drawn) | – | 4.6µM | – | -107 | · | 5.2µM
COc1ccc(Cc2nnc(N/N=C/c3ccc(O)cc3O)[nH]c2=O)cc1OC | – | 5.8µM | – | -53 | – | 5.8µM
O=C(Cc1ccc(S(=O)(=O)N2CCOCC2)s1)N1CCN(S(=O)(=O)c2cccc(F)c2)CC1 | – | ? | – | – | · | –
Nc1nc2ccccc2n1C(=O)CCc1ccccc1 | – | ? | – | – | – | 18.4µM
NC(=S)NN=C1CCCCCCCCC1 | – | ? | – | – | · | ?
COc1cccc(CNC(=O)C2=C(C)C(=O)OC23CCN(C(C)=O)CC3)c1OC | – | – | – | · | – | –
